Here are results for 24 compounds from PubChem BioAssay (EPA / NIEHS).

Assay [1] has as its target Luciferin 4-monooxygenase (Photinus pyralis) (UniProt P08659). The experiment in a line: CCTE_Simmons_QuantiLum_inhib_2: CCTE's Firefly Luciferase Inhibition Assay, Simmons Lab (AID 2283767).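 For AC50: potency for inhibitors that lower luciferase luminescence relative to DMSO.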 Summed up:
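Eight test concentrations, 5 nM up to 87.5 uM final, preincubated 30min at 37C in the dark with purified luciferase (0.5% DMSO final). Detection reagent (150uM D-luciferin, 147uM dATP, 75uM CoA, pH 7.8) injected per well before kinetic luminescence read; three replicates.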

In assay [2] the test system is Thyroperoxidase (TPO), gene 445522. The experiment in a line: CCTE_Simmons_GUA_TPO: CCTE's Guaiacol Assay for Thyroperoxidase (TPO) Inhibition, Simmons Lab (AID 2283750). The gist of the method: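 Porcine thyroid microsomes (25 ug) in 200mM potassium phosphate, preincubated 30 s at 37C with compound (8 concentrations, 5 nM–87.5 uM) and 35mM guaiacol; 1mM H2O2 starts reaction. Absorbance change at 450nm over first 80 s; loss of signal versus DMSO, three replicates.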

The subject of assay [3] is chicken Androgen Receptor (AR), gene 422165. Nature of the assay: ATG_chAR_XSP1: Attagene TRANS-FACTORIAL Multi-Species (XSP1) HepG2 Assay for chicken Androgen Receptor (AR) (AID 2283768). Summed up:
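Reporter mRNA read by RT-PCR with fluorescent labelling and capillary electrophoresis 24 h after chemical dosing of transiently transfected HepG2 cells. Chicken AR-Gal4 chimera, partially stimulated with 3 nM 6-alpha-fluorotestosterone; activity fitted upward relative to DMSO.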

Assay [4] can be described thus: ArunA_CellTiter_hNC: Viability Assessment in the ArunA Biomedical's Oris Neural Crest (hNC) Cell Migration Assay (AID 2283752). Summed up:
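After a 72 h chemical exposure, viability of hNC cells is read with CellTiter Aqueous One and fitted as signal loss relative to DMSO. Cells were seeded at 60,000/well on Matrigel and cultured 16 h at 37 C beforehand.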

The nature of assay [5]: ArunA_CellTiter_hNP: Viability Assessment in the ArunA Biomedical's Oris Neural Crest (hNC) Cell Migration Assay (AID 2283753). The gist of the method: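 Viability read with CellTiter 96 Aqueous One after 72 h chemical exposure of human hNP1 neuroprogenitors, which were plated on Matrigel in LIF/bFGF medium 16 h beforehand. Endpoint fitted in positive direction relative to DMSO.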

The nature of assay [6]: ArunA_Migration_hNP: ArunA Biomedical's Oris Neuroprogenitor (hNP) Cell Migration Assay (AID 2283754). The gist of the method:
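Readout is calcein-AM fluorescence (ex494/em517) of cells migrating into the detection zone, relative to DMSO. hNP1 cells (H9-derived) grown on Matrigel behind stoppers 16 h, then stoppers pulled and chemical applied 72 h; cytochalasin D as control.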

Assay [7] in a line: ArunA_Migration_hNC: ArunA Biomedical's Oris Neural Crest (hNC) Cell Migration Assay (AID 2283755). The method, then: ArunA_Migration_hNC is a cell-based, single-readout assay that uses human H9-derived embryonic neural crest stem cells (hNC). Measurements were taken 72 hours after chemical dosing in a 96-well plate.ArunA_Migration_hNC is an assay component measured from the ArunA_Migration_hNC assay. It is designed to make measurements of cell migration, a form of distribution reporter, as detected with fluorescence intensity signals by HCS Fluorescent Imaging technology. Data from the assay component ArunA_Migration_hNC was analyzed at the endpoint, ArunA_Migration_hNC, in the positive analysis fitting direction relative to DMSO as the negative control and baseline of activity. Using a type of distribution reporter, loss-of-signal activity can be used to understand the cell migration. To generalize the intended target to other relatable targets, this assay endpoint is annotated to the neurodevelopment intended target family, where the subfamily is migration.
To assess the hNP and hNC migration and cell titer endpoints, 60,000 cells per well were plated onto Matrigel in basal growth medium with LIF and bFGF in a 96-well plate format. Plates were incubated for 16 h at 37C followed by a 72 h exposure to chemical in the test medium. For the migration endpoints, cells were seeded and incubated in presence of 'seeding stoppers' to prevent cell migration and growth into the detection zone. At the beginning of chemical exposure, stoppers were removed, and growth medium was replaced with test medium. In the case of the stopper control wells, stoppers remained in place following replacement of growth medium with test medium. […] Cell viability in the detection zone was quantitated using a Flexstation3 microplate reader (ex494 nm/em 517 nm). Corresponding cell titer endpoints were assessed for the hNP and hNC cells using the Promega CellTiter Aqueous One Solution Cell Proliferation Assay (Cat no. G3581; CellTiter 96). Finally, to gain insight into the mechanisms by which cells migrate into the detection zone, Ki-67 expression was quantified for 10 additional chemicals in the hNP and hNC systems. […]

The nature of assay [8]: ArunA_NOG_NucleusCount: ArunA Biomedical's Neurite Outgrowth (NOG) Assay for Nucleus Count (AID 2283756). The protocol: ArunA_NOG (Neurite Outgrowth) is a cell-based, image-based assay that uses human H9-derived embryonic differentiated neurons (hNN). Measurements were taken 48 hours after chemical dosing in a 96-well plate.ArunA_NOG_NucleusCount is an assay component measured from the ArunA_NOG assay. It is designed to make measurements of viability related to the number of neurons, using a form of viability reporter, as detected with fluorescence intensity signals by HCS Fluorescent Imaging technology. Data from the assay component ArunA_NOG_NucleusCount was analyzed at the endpoint, ArunA_NOG_NucleusCount, in the positive analysis fitting direction relative to DMSO as the negative control and baseline of activity. […]
(§1) Chemical treatment: Differentiated hNN cells were seeded and immediately exposed to test medium for 48 h. Following chemical exposure, cell bodies were stained with Hoechst 33,258 to quantitate viable neuron count and neurites were labeled with bIII-tubulin/DyLight1 488. High content imaging assessed the neurite outgrowth endpoints: neurite total length per neuron (um), neurite count per neuron, and branch points per neurite using the methods described in (Harrill et al 2010). […] Plates were then loaded into a Cellomics ArrayScan VTI HCS reader high-content imaging system (ThermoFisher Scientific, Waltham, MA) for automated image acquisition and morphometric analyses. […]

The nature of assay [9]: ArunA_NOG_NeuritesPerNeuron: ArunA Biomedical's Neurite Outgrowth (NOG) Assay for Neurites Per Neuron (AID 2283758). Summed up: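 Differentiated human H9-derived neurons exposed to chemicals for 48 h from seeding, then stained with Hoechst and βIII-tubulin/DyLight 488. Automated imaging counted neurites (processes >10 um) per valid neuron; loss of signal versus DMSO scored.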

Assay [10] can be described thus: ArunA_NOG_NeuriteLength: ArunA Biomedical's Neurite Outgrowth (NOG) Assay for Neurite Length (AID 2283757). The method, then:
ArunA_NOG (Neurite Outgrowth) is a cell-based, image-based assay that uses human H9-derived embryonic differentiated neurons (hNN). Measurements were taken 48 hours after chemical dosing in a 96-well plate.ArunA_NOG_NeuriteLength is an assay component measured from the ArunA_NOG assay. It is designed to make measurements of neurite outgrowth related to neurite length, using a form of morphology reporter, as detected with fluorescence intensity signals by HCS Fluorescent Imaging technology. Data from the assay component ArunA_NOG_NeuriteLength was analyzed at the endpoint, ArunA_NOG_NeuriteLength, in the positive analysis fitting direction relative to DMSO as the negative control and baseline of activity. […]
as §1

Results filed as inconclusive are left out. Calls of active or inactive are those of the source. Rule for the calls: active = hit-call score of the fitted dose curve at least 0.9, where 1 is the maximum; inconclusive = response in the unintended direction; inactive = score below 0.9.

Sequence of Luciferin 4-monooxygenase (Photinus pyralis) (P08659 whole entry, looked up): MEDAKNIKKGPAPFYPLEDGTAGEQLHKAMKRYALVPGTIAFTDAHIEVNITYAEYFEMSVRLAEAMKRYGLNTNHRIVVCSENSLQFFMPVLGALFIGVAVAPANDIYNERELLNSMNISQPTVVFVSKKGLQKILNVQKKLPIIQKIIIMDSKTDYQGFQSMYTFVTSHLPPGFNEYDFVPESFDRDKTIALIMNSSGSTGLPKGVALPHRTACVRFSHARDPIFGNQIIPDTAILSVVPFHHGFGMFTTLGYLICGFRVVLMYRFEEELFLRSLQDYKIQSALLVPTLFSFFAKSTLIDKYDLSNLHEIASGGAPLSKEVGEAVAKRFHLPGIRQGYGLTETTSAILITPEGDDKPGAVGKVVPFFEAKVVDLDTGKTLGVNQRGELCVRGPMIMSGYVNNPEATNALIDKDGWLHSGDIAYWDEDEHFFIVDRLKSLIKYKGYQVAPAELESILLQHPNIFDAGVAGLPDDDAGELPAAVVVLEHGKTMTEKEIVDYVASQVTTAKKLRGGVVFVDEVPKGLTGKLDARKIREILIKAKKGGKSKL

In the case of `CCNP(=S)(OC)O/C(C)=C/C(=O)OC(C)C` (configuration not stated), in assay [1], the compound was called inactive. Same read-out and setting: then `Cc1cnc(C2=NC(C)(C(C)C)C(=O)N2)c(C(=O)O)c1` (configuration not stated), with “inactive”. A word on the AC50: it is the concentration at which the activity in the assay is half-maximal. For the compound `COP(=S)(OC)SCn1nnc2ccccc2c1=O`, the AC50 in [2] is 49.6 µM (active). For the same compound, the outcome in assay [1] was inactive. `Clc1nc(Cl)nc(Nc2ccccc2Cl)n1`: in assay [1], the AC50 was 8.85 µM (active). For `CC1(C)C(C=C(Cl)Cl)C1C(=O)OC(C#N)c1cccc(Oc2ccccc2)c1` (configuration not stated), the outcome in assay [3] was inactive.

In the case of `Cc1c(COC(=O)[C@@H]2[C@H](/C=C(\Cl)C(F)(F)F)C2(C)C)cccc1-c1ccccc1`, the compound was classed as inactive in [3].

Take `O=c1n(Cl)c(=O)n(Cl)c(=O)n1Cl`: the call in assay [1] was inactive. Take `CCOc1nc(F)cc2nc(S(=O)(=O)Nc3c(Cl)cccc3Cl)nn12`: the AC50 in [2] is 55 µM (active). In addition, the result in [1] was inactive.

On to `CS(=O)(=O)c1ccc(C(=O)C2C(=O)CCCC2=O)c([N+](=O)[O-])c1`, for which the compound was called inactive in [1]. Regarding `CC(C)C1(C)N=C(c2ncccc2C(=O)O)NC1=O` (configuration not stated), the compound was called inactive in assay [4], in [5], in [6], in [7], in assay [8] and in assay [9]. Turning to `CCOP(=O)(OCC)Oc1nc(Cl)c(Cl)cc1Cl`, in assay [1], the compound was classed as inactive. Consider `COP(=S)(OC)Oc1ccc([N+](=O)[O-])c(C)c1`, for which the compound was classed as inactive in assay [2] and in assay [1].

As to `CCNC(=O)NC(=O)C(C#N)=NOC`, the outcome in [1] was inactive. For `CC(C)NC(=O)N1CC(=O)N(c2cc(Cl)cc(Cl)c2)C1=O`, the compound was classed as inactive in assay [3]. On to `CCOP(=S)(OCC)Oc1nc(Cl)n(C(C)C)n1`, for which the outcome in assay [1] was inactive. The same measure, in the same setting: next, `CCN(CC)c1nc(C)cc(OP(=S)(OC)OC)n1`: “inactive”. Turning to `COc1ccc(-c2ccccc2)cc1NNC(=O)OC(C)C`, the call in assay [4], in [5], in assay [6], in assay [7] and in assay [8] was inactive. In addition, in assay [1], the AC50 was 0.556 µM (active).

In the case of `CCOc1nc(C(Cl)(Cl)Cl)ns1`, the compound was classed as inactive in assay [1]. For the compound `COCc1cnc(C2=NC(C)(C(C)C)C(=O)N2)c(C(=O)O)c1` (configuration not stated), the call in assay [4], in assay [5], in assay [7] and in [10] was inactive.

As for `COC(=O)NS(=O)(=O)c1ccc(N)cc1`, the AC50 in assay [2] was 136 µM (active); in assay [1] it was 0.149 µM (active). `CCN(CC)C(=O)C(C)Oc1cccc2ccccc12` (configuration not stated): the AC50 in [1] is 0.000739 µM (active).

Consider `O=P(O)(O)CCCl`, for which, in assay [1], the outcome was inactive. Same read-out and setting: next, `CC(C)=CC1C(C(=O)OCc2coc(Cc3ccccc3)c2)C1(C)C` (configuration not stated): “inactive”. In the case of `COC(=O)NC(=S)Nc1ccccc1NC(=S)NC(=O)OC`, in assay [2], the AC50 was 49.6 µM (active). For the same compound, the compound was called inactive in assay [1].
